{
  "source": "PubChem BioAssay AID588405",
  "about": "(Sanford-Burnham Center for Chemical Genomics, 2011)",
  "note": "Hit rate of the full screen: of about 360,000 compounds, about 6,200 (1.7%) were called active. Only a selection was taken, and actives are over-represented in it overall. Unmarked numbers belong to inactive results.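 Rule for the calls: active = inhibition of at least 50% at 20 µM; inactive = the rest.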",
  "data": [
    {"test": "Peg3 promoter-driven luciferase inhibitors, primary screen, cell-based, HeLa, luciferase luminescence (AID 588405)", "conditions": "HeLa PEG-Prom luciferase reporter, overnight, at 20 µM, hits give high values", "values": [
      {"smiles": "COc1cc(SC#N)ccc1N=Cc1c(C)[nH]n(-c2ccc(C)cc2)c1=O", "inhibition": "80.8% (active)"},
      {"smiles": "CSc1ncnc2c1ncn2CC(=O)C1CCC2C3CCC4=CC(=O)CCC4(C)C3CCC12C", "note": "(stereo unspecified)", "inhibition": "105% (active)"},
      {"smiles": "O=C(NCc1ccncc1)c1ccc(NS(=O)(=O)c2cccc([N+](=O)[O-])c2)cc1", "inhibition": "-13.3%"},
      {"smiles": "O=S1(=O)CC(N2CCC(Cc3ccccc3)CC2)CN1Cc1ccccc1", "note": "(stereo unspecified)", "inhibition": "-15.6%"},
      {"smiles": "CCOC(=O)c1c(C)oc2cc(Sc3ccccc3)c(O)c(O)c12", "inhibition": "-89%"},
      {"smiles": "Cc1ccc(SCC(=O)N2CCN(c3ccc(F)cc3)CC2)cc1", "inhibition": "8.76%"},
      {"smiles": "O=C1NC[C@H](Cc2ccc(O)cc2)N(C[C@H]2CCCN2C[C@H](Cc2ccccc2)N2C[C@H](Cc3ccccc3)N(CCc3ccccc3)C(=O)C2=O)C1=O", "inhibition": "-4.33%"},
      {"smiles": "COCCNc1nc(Nc2ccccc2Cl)c2sc(-c3ccccc3)cc2n1", "inhibition": "5.82%"},
      {"smiles": "CN1OC[C@@H]2CN(C(=O)c3cccnc3)[C@H](c3ccc(N4CCCCC4)cc3)C[C@@H]21", "inhibition": "-11.6%"},
      {"smiles": "CC(C)(C)c1nnc2sc(SCC(O)=C(C#N)c3nc4ccccc4[nH]3)nn2c1=O", "inhibition": "20.3%"},
      {"smiles": "Cc1c(CN2CCC(CO)(CCOc3ccccc3)CC2)[nH]c2ccc(Cl)cc12", "inhibition": "85.4% (active)"},
      {"smiles": "CC1CN(Cc2ccccc2)C(=S)NC1=O", "note": "(stereo unspecified)", "inhibition": "-2.37%"},
      {"smiles": "O=C(Nc1ccc(F)cc1)C1CCN(C(=O)c2ccc([N+](=O)[O-])cc2)CC1", "inhibition": "17.8%"},
      {"smiles": "CCOC(=O)C1CN(S(=O)(=O)c2ccc(OC)cc2)c2cc(Cl)ccc2O1", "note": "(stereo unspecified)", "inhibition": "8.58%"},
      {"smiles": "Cc1nc(SCC(=O)Nc2cc(C)on2)c2c(C)c(C)sc2n1", "inhibition": "73.6% (active)"},
      {"smiles": "O=C(CC(O)(C(F)(F)F)C(F)(F)F)Nc1ccc(Cl)c(Cl)c1", "inhibition": "69.9% (active)"},
      {"smiles": "CCCCc1nc2ccc(F)cc2cc1C", "inhibition": "6.65%"},
      {"smiles": "O=c1[nH]c(=S)[nH]c(O)c1/C=C1\\C=Nc2ccccc21", "inhibition": "60.8% (active)"},
      {"smiles": "Nc1nc2cc(Cl)ccc2n1N", "inhibition": "-1.93%"},
      {"smiles": "Cc1nc2c(OCc3ccc(Cl)cc3Cl)cccn2c1N(C)CC1CC1", "inhibition": "27.9%"},
      {"smiles": "CC1(c2cccc([N+](=O)[O-])c2)CC(C)(C)N(C(=O)c2ccccc2)c2ccccc21", "note": "(stereo unspecified)", "inhibition": "34.9%"},
      {"smiles": "COc1cccc(NC(=O)C2(C)CCN2Cc2ccccc2Cl)c1", "note": "(stereo unspecified)", "inhibition": "12.9%"},
      {"smiles": "COc1ccc(C(CCN(Cc2ccc(OC)c(OC)c2)C(=O)CCl)c2ccccc2)cc1", "note": "(stereo unspecified)", "inhibition": "105% (active)"},
      {"smiles": "CC(C)Oc1cc(F)ccc1-c1cc(C(=O)Nc2ccc(F)cc2)[nH]n1", "inhibition": "-30.2%"},
      {"smiles": "COc1ccc(C(C)(O)c2nc(-c3cc(F)cc(F)c3)cs2)cc1", "note": "(stereo unspecified)", "inhibition": "23.2%"},
      {"smiles": "CN(Cc1ccccc1)CC(O)COc1ccc(CNCc2cc3ccccc3s2)cc1", "note": "(stereo unspecified)", "inhibition": "50.3% (active)"},
      {"smiles": "CCOC(=O)CNC(=O)/C(=C\\c1ccc(F)cc1)NC(=O)c1ccccc1", "inhibition": "10.4%"},
      {"smiles": "CCOC(=O)c1c(NC(=O)c2ccc(S(=O)(=O)N(C)CC3CCCO3)cc2)sc2c1CC(C)(C)NC2(C)C", "note": "(stereo unspecified)", "inhibition": "85.8% (active)"},
      {"smiles": "COCC(C)NC(=O)COc1nncc2ccccc12", "note": "(stereo unspecified)", "inhibition": "0.55%"},
      {"smiles": "O=C(Nc1ccc2ccccc2c1[N+](=O)[O-])c1ccccc1", "inhibition": "-223%"},
      {"smiles": "CNC[C@H](CC1CCCCC1)NC[C@H](NCCC1CCCC1)[C@H](C)O", "inhibition": "73.8% (active)"},
      {"smiles": "Cc1nc(C(F)(F)F)ccc1C(=O)N1CCC1(C)C(=O)NS(=O)(=O)c1ccccc1", "note": "(stereo unspecified)", "inhibition": "11.6%"},
      {"smiles": "CC(=O)Nc1cccc(-c2cc(NC=O)c3ncc(-c4ccc(F)c(Cl)c4)n3c2)c1", "inhibition": "40.1%"},
      {"smiles": "O=C1/C(=C\\c2ccc(O)cc2)CCC1CNc1ccc(Cl)cc1", "note": "(stereo unspecified)", "inhibition": "93.8% (active)"},
      {"smiles": "CC(C)CCN1CCN(Cc2cn[nH]c2C2CCCCC2)CC1CCO", "note": "(stereo unspecified)", "inhibition": "8.83%"},
      {"smiles": "O=C(Cc1ncc(C(F)(F)F)cc1Cl)Nc1cccc(Br)c1", "inhibition": "3.22%"},
      {"smiles": "CCCNC(=O)C1(C)CCN(Cc2ccc(Cl)c(Cl)c2)C1", "note": "(stereo unspecified)", "inhibition": "1.28%"},
      {"smiles": "N#Cc1cccc(NC(=O)c2cc(C3CCCCN3C(=O)CCc3ccccc3)on2)c1", "note": "(stereo unspecified)", "inhibition": "23.6%"},
      {"smiles": "O=C(Cc1ccc(-n2c(=O)[nH]c3ccccc3c2=O)cc1)N1CCN(c2cccc(Cl)c2)CC1", "inhibition": "9.68%"},
      {"smiles": "Cc1sc2ccccc2c1CNC[C@H]1O[C@@H](n2ccc(=O)[nH]c2=O)[C@H](O)[C@@H]1O", "inhibition": "-4.81%"},
      {"smiles": "Cc1cccc(NC(=O)CN2CCN(C(=O)C3CCN(C(=O)/C=C/c4ccccc4)CC3)CC2)c1C", "inhibition": "-10.7%"},
      {"smiles": "CCN1CCN(c2nc(Nc3cc(OC)ccc3OC)nc(Nc3cc(OC)ccc3OC)n2)CC1", "inhibition": "52.3% (active)"},
      {"smiles": "C=CC[n+]1c(-c2ccc(C)cc2)csc1NNC(=O)Nc1ccccc1", "inhibition": "-6.81%"},
      {"smiles": "COc1ccc(NC(=O)C2Cc3c(-c4ccc(Cl)cc4)ccnc3O2)cc1", "note": "(stereo unspecified)", "inhibition": "22.6%"},
      {"smiles": "COc1cccc(CN(C)CC(O)COC(c2ccccc2)c2ccccc2C)c1", "note": "(stereo unspecified)", "inhibition": "4.99%"},
      {"smiles": "C=CCn1c(COc2cccc3cccnc23)nnc1SCC(=O)OC", "inhibition": "16.7%"},
      {"smiles": "COc1ccc(CN2CCCCC2C)cc1OC", "note": "(stereo unspecified)", "inhibition": "11.9%"},
      {"smiles": "O=c1cc(CN2CCCCCCC2)c2c(ccc3ccccc32)o1", "inhibition": "9.42%"},
      {"smiles": "CC(=O)c1cccc(-c2cnc3c(NC=O)cc(-c4cccc(C(=O)N(C)C)c4)cn23)c1", "inhibition": "33.8%"},
      {"smiles": "Cc1cc2nc(-c3ccco3)c(Cc3cccc(F)c3)n2c(C)c1Br", "inhibition": "-26.2%"},
      {"smiles": "COc1cccc(-c2cc3nc(NCCOc4ccccc4Cl)n(C)c(=O)c3s2)c1", "inhibition": "-22%"},
      {"smiles": "Cc1ccc(Cc2c(-c3ccco3)nc3ccc(Cl)cn23)cc1", "inhibition": "2.16%"},
      {"smiles": "CCOC(=O)C1=C(CC)OC(N)=C(C#N)C1c1ccc(F)cc1F", "note": "(stereo unspecified)", "inhibition": "8.52%"},
      {"smiles": "CC(=O)Nc1cncc(-c2ccccc2CO)n1", "inhibition": "7.63%"},
      {"smiles": "CC(=O)NC(c1ccccc1)c1nc(-c2cccc(C(C)C)c2)cs1", "note": "(stereo unspecified)", "inhibition": "4.34%"},
      {"smiles": "Cc1cccc(NC(=O)c2ccc(S(=O)(=O)N(C)CC3CCCO3)cc2)c1C", "note": "(stereo unspecified)", "inhibition": "4.42%"},
      {"smiles": "CCC(=O)c1ccc(OCC(=O)Nc2ccc(N3CCCCC3)cc2)cc1", "inhibition": "-13.9%"},
      {"smiles": "O=C(Nc1ccc(F)cc1)C1CCCN(S(=O)(=O)c2ccc(-n3cnnn3)cc2)C1", "note": "(stereo unspecified)", "inhibition": "24.8%"},
      {"smiles": "COC(c1ccccc1)(c1ccccc1)C(Oc1nc(C)cc(C)n1)C(=O)O", "note": "(stereo unspecified)", "inhibition": "19%"},
      {"smiles": "CC(=O)Nc1ccc(NC(=O)COC(=O)c2ccccc2C(=O)c2ccccc2)cc1", "inhibition": "-1.14%"},
      {"smiles": "O=C(Nc1cc(Br)ccc1F)c1nc[nH]c1C(=O)NCc1ccccc1", "inhibition": "2.41%"},
      {"smiles": "COc1cccc(CN(C)C(=O)CC[C@H]2O[C@@H](n3cnc4c(NC(=O)c5ccccc5)ncnc43)[C@H](O)[C@@H]2O)c1", "inhibition": "4.1%"},
      {"smiles": "CCCOc1ccc(F)cc1-c1cc(C(=O)Nc2ccc(F)cc2)[nH]n1", "inhibition": "-8.32%"},
      {"smiles": "CC1CCCN(C(=O)CN2C(=O)c3ccccc3S2(=O)=O)C1", "note": "(stereo unspecified)", "inhibition": "-95%"},
      {"smiles": "Cc1cc(Br)cn2c(Cc3ccsc3)c(-c3ccc(C#N)cc3)nc12", "inhibition": "-3.22%"},
      {"smiles": "COc1ccc(CCCNC(=O)C2Cc3c(-c4cccc(C(N)=O)c4)ccnc3O2)cc1", "note": "(stereo unspecified)", "inhibition": "14.7%"},
      {"smiles": "O=C(Cc1csc(Nc2nc(=S)[nH]c3ccccc23)n1)NCCCN1CCN(c2cccc(Cl)c2)CC1", "inhibition": "53.1% (active)"},
      {"smiles": "CC1(C(=O)NCc2cccc3ccccc23)CCN1Cc1ccc(-c2ccccc2)o1", "note": "(stereo unspecified)", "inhibition": "21.9%"},
      {"smiles": "Cc1ccc(NC(=O)Nc2cc(-c3ccccc3)nn2C)cc1Cl", "inhibition": "4.66%"},
      {"smiles": "CC1=CC(C)(C)NC(=S)N1NC(=O)c1ccccc1Cl", "inhibition": "-9.1%"},
      {"smiles": "CSc1nnc(NC(=O)c2nc(S(=O)(=O)Cc3ccc(C)cc3)ncc2Cl)s1", "inhibition": "103% (active)"},
      {"smiles": "CC(C)(C)S(=O)N1Cc2cc(C(=O)NCCCN3CCOCC3)nc(-c3cccc(-c4cc5ccccc5o4)c3)c2[C@H]1CCO", "note": "(stereo partly specified)", "inhibition": "-6.92%"},
      {"smiles": "COc1cccc(CNc2nc3cc(-c4csc5ccccc45)sc3c(=O)n2C)c1", "inhibition": "-0.35%"},
      {"smiles": "CC(C)(C)OC(=O)C[C@H]1C/C=C\\C[C@@H](CC(=O)N[C@H](CO)Cc2ccccc2)C(=O)NC[C@@H](c2ccccc2)OC1=O", "inhibition": "-1.52%"},
      {"smiles": "O=C(Nc1ncccc1O)c1ccc(C(=O)c2ccccc2)cc1", "inhibition": "-204%"},
      {"smiles": "O=[N+]([O-])/C=C/c1ccc2c(ccn2Cc2ccccc2)c1", "inhibition": "107% (active)"},
      {"smiles": "CN(C)CCNC(=O)c1cccc(-c2cnc3c(NC=O)cc(-c4cccc(C(F)(F)F)c4)cn23)c1", "inhibition": "98.7% (active)"},
      {"smiles": "CC(C)(O)C#Cc1ccc(CNC[C@H]2O[C@@H](n3cnc4c(=O)[nH]c(N)nc43)[C@H](O)[C@@H]2O)s1", "inhibition": "14.8%"},
      {"smiles": "CCc1ccc(CNC(=O)C2CCN(c3nnc(C)c4c(C)n(-c5ccc(C)cc5)nc34)CC2)cc1", "inhibition": "99.3% (active)"},
      {"smiles": "Cc1nnc(SCC(=O)N2c3ccccc3C(C)(c3ccc(Cl)cc3)CC2(C)C)s1", "note": "(stereo unspecified)", "inhibition": "51.1% (active)"},
      {"smiles": "O=C(C=CC(=O)Nc1ccc(F)cc1F)Nc1ccc(F)cc1F", "inhibition": "14.9%"},
      {"smiles": "O=[N+]([O-])c1c(NCCO)cc(Sc2nc3ccccc3s2)c2nonc12", "inhibition": "102% (active)"},
      {"smiles": "COc1ccc(Br)c(Cn2c(C)c(C(=O)NCc3cccs3)sc2=O)c1", "inhibition": "7.67%"},
      {"smiles": "COc1ccc(NC(=O)/C(Cl)=C(/Cl)S(=O)Cc2ccc(C)cc2)cn1", "note": "(stereo unspecified)", "inhibition": "109% (active)"},
      {"smiles": "Cc1nn(Cc2ccccc2Cl)c(C)c1NC(=O)Cn1nc([N+](=O)[O-])c(Cl)c1C", "inhibition": "-1.84%"},
      {"smiles": "CCOc1ccc(CCN2C(=S)N([C@@H](CC(C)C)CN3CCC[C@@H]3CN3C(=S)NC[C@@H]3Cc3ccc(O)cc3)C[C@@H]2Cc2ccc(O)cc2)cc1", "inhibition": "14.3%"}
    ]}
  ]
}
